# Experimental data reported in PMC5540273 (PLoS ONE, 2017).
# How the values were obtained:
# Conditions in all cases: concentration: 1 μM,replicates: in singlicate; n = 1
# TNNI3K = tested on: TNNI3K
# TRKA = tested on: T1, TRKA
# T1 construct: gene NTRK1
# TRKB = tested on: TRKB
# TRKC = tested on: T2, TRKC
# T2 construct: gene NTRK3
# TRPM6 = tested on: TRPM6
# TSSK1B = tested on: TSSK1B
# TSSK3 = tested on: TSSK3
# TTK = tested on: TTK
# TXK = tested on: TXK
# [1] = tested on: TYK2(JH1domain-catalytic)
# [2] = tested on: TYK2(JH2domain-pseudokinase)
# TYRO3 = tested on: TYRO3
# ULK1 = tested on: ULK1
# ULK2 = tested on: ULK2
# ULK3 = tested on: ULK3
# VEGFR2 = tested on: T3, VEGFR2
# T3 construct: gene KDR
# VPS34 = tested on: T4, VPS34
# T4 construct: gene PIK3C3
# VRK2 = tested on: VRK2
# WEE1 = tested on: WEE1
# WEE2 = tested on: WEE2
# 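Further: KINOMEscan kinase panel screen.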
SMILES,%Inh (TNNI3K),%Inh (TRKA),%Inh (TRKB),%Inh (TRKC),%Inh (TRPM6),%Inh (TSSK1B),%Inh (TSSK3),%Inh (TTK),%Inh (TXK),%Inh [1],%Inh [2],%Inh (TYRO3),%Inh (ULK1),%Inh (ULK2),%Inh (ULK3),%Inh (VEGFR2),%Inh (VPS34),%Inh (VRK2),%Inh (WEE1),%Inh (WEE2)
CCN(CC)CCCCNc1ncc2cc(-c3c(Cl)cccc3Cl)c(NC(=O)NC(C)(C)C)nc2n1,91.5%,90%,55%,45%,0%,0%,0%,2%,47%,7%,0%,8%,0%,29%,0%,90.4%,12%,0%,3%,3%
C[C@H]1Oc2cc(cnc2N)-c2c(nn(C)c2C#N)CN(C)C(=O)c2ccc(F)cc21,0%,97.7%,93.4%,78%,0%,58%,0%,7%,0%,0%,0%,5%,0%,0%,0%,3%,0%,42%,0%,16%
Nc1nc(Nc2ccccc2)cc(-c2ccc3c(N)n[nH]c3c2)n1 [GSK2225749],0%,30%,0%,0%,0%,2%,24%,24%,0%,46%,45%,0%,92.8%,62%,16%,5%,3%,0%,0%,0%
O=C(NCCNc1ccnc(NCc2ccc(F)cc2)n1)c1cc2ccccc2s1 [GSK1379944],69%,0%,0%,22%,1%,16%,4%,0%,11%,2%,10%,4%,3%,0%,0%,0%,0%,0%,3%,19%
Cl.Cl.Nc1nc(-c2ccc3c(N)n[nH]c3c2)cc(N2CCCC(NC(=O)c3ccccc3)C2)n1 (stereo not shown) [GSK2286775],0%,0%,0%,0%,46%,13%,10%,0%,100%,0%,38%,0%,11%,2%,36%,9%,0%,0%,18%,0%
NC(=O)c1cc(-c2ccccc2)cc2c(C3CCNCC3)c[nH]c12 [GSK301362],10%,51%,0%,4%,33%,27%,22%,24%,0%,69%,99.7%,1%,23%,29%,18%,0%,0%,0%,14%,11%
CN(C)CCOc1ccc(-c2cc(-c3c[nH]nc3-c3ccccn3)ccn2)cc1 [GW835314],12%,0%,0%,32%,2%,0%,0%,0%,8%,31%,21%,8%,0%,31%,4%,6%,0%,0%,0%,11%
C[C@@H]1CCN(C(=O)CC#N)C[C@@H]1N(C)c1ncnc2[nH]ccc12,0%,0%,0%,0%,0%,0%,0%,0%,1%,,,0%,0%,0%,0%,0%,0%,0%,0%,2%
Cc1cc2cn[nH]c2cc1-c1cccc2c(N)c(C(N)=O)nnc12,0%,51%,66%,54%,75%,0%,28%,34%,95.4%,71%,65%,15%,28%,30%,50%,13%,19%,21%,12%,29%
COc1ccc(C[C@@H](CN)NC(=O)c2cc(Br)c(-c3ccnc4[nH]ccc34)s2)cc1.Cl.Cl [GSK1389063],27%,91.8%,90.8%,90.3%,0%,28%,12%,23%,30%,82%,23%,0%,40%,16%,12%,58%,35%,47%,0%,18%
CNC(=O)c1ccccc1Sc1ccc2c(/C=C/c3ccccn3)n[nH]c2c1,0%,77%,15%,0%,0%,0%,1%,0%,0%,0%,0%,0%,20%,58%,,99.9%,3%,0%,0%,
CC(C)N1C(=O)Cc2cc(Nc3ncc(C(F)(F)F)c(NCc4cccc(S(C)(=O)=O)c4)n3)ccc21,0%,96.7%,84%,62%,4%,0%,0%,99.1%,0%,92.2%,29%,0%,60%,54%,59%,74%,55%,39%,38%,7%
Cc1ccc2c(-c3ccncc3)c(-c3ccc(F)cc3)nn2c1.Cl [GW461484],5%,18%,0%,2%,8%,9%,9%,0%,0%,0%,2%,0%,7%,0%,23%,2%,0%,0%,3%,1%
